{"source": "the supplement of paper PMC3334620", "note": "In all, about 33,000 sequences were measured (“E-score (-0.5 to 0.5)”: median about -0.041, highest 2% from about 0.37 on). For the sample, the highest values were picked, then their nearest neighbours and some sequences at random."}
{"target": "T1, Ecm22 (UniProt Q05958)", "T1 sequence": "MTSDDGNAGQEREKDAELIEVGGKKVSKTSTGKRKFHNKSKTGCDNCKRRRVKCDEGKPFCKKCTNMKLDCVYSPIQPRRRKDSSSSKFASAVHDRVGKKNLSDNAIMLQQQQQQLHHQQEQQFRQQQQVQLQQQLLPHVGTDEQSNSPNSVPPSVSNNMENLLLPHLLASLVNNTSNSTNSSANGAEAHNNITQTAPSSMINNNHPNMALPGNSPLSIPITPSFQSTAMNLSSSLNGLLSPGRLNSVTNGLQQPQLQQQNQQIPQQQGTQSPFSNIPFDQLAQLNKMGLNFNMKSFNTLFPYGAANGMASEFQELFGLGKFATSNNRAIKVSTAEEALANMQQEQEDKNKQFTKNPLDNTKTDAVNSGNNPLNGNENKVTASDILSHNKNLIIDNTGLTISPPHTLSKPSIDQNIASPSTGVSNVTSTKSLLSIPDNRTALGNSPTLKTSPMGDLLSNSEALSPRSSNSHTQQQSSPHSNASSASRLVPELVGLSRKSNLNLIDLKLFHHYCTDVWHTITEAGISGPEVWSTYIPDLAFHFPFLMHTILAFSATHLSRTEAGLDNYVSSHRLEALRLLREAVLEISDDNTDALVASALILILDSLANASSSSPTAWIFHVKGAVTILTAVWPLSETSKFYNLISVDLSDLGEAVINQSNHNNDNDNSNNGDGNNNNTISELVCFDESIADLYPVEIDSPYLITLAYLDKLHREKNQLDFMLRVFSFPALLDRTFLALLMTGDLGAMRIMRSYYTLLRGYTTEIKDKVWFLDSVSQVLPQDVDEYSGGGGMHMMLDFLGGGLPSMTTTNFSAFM", "assay": "PBM E-score (8-mer binding enrichment) (E-score (-0.5 to 0.5)); higher = stronger / more preferred TF binding", "conditions": "protein concentration: 200 nM; construct: GST-full length", "method": "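Universal 'all 10-mer' protein binding microarrays (Agilent AMADID 015681) probed with GST-tagged S. cerevisiae TFs (full-length or DBD) made by in vitro transcription/translation (PURExpress), about 100-200 nM. Bound TF was detected with fluorescent anti-GST. Each ungapped 8-mer (which stands for itself and its reverse complement) is scored by the PBM enrichment score (E-score), a modified Wilcoxon-Mann-Whitney statistic from -0.5 to +0.5, computed with the Universal PBM Analysis Suite. Scale: above 0.35 generally sequence-specific binding.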"}
{"sequence": "ATAGCTCC", "PBM E-score": -0.169}
{"sequence": "CCCGTAAA", "PBM E-score": 0.32}
{"sequence": "CTAGGAAA", "PBM E-score": -0.209}
{"sequence": "AACTTGGT", "PBM E-score": 0.0861}
{"sequence": "CAGTACAA", "PBM E-score": -0.0343}
{"sequence": "CCAGCGAC", "PBM E-score": -0.231}
{"sequence": "GACGAAAC", "PBM E-score": 0.287}
{"sequence": "CGTGGACC", "PBM E-score": -0.108}
{"sequence": "AGTAAACG", "PBM E-score": 0.427}
{"sequence": "AGGGACAC", "PBM E-score": -0.0536}
{"sequence": "AGTCAATG", "PBM E-score": -0.0767}
{"sequence": "AACGTCGA", "PBM E-score": 0.178}
{"sequence": "ACCGCAGC", "PBM E-score": -0.0492}
{"sequence": "GGTCGTAC", "PBM E-score": 0.482}
{"sequence": "GGGAACGA", "PBM E-score": 0.492}
{"sequence": "ATTACTTC", "PBM E-score": -0.0783}
{"sequence": "ATTTACGC", "PBM E-score": 0.0401}
{"sequence": "ACGAGCTC", "PBM E-score": 0.39}
{"sequence": "TAGACCGA", "PBM E-score": 0.175}
{"sequence": "AAATACGA", "PBM E-score": 0.451}
{"sequence": "AGTTGTCA", "PBM E-score": -0.0616}
{"sequence": "CGCAACAA", "PBM E-score": 0.0504}
{"sequence": "AGGCCTGA", "PBM E-score": -0.274}
{"sequence": "TCCTGAAA", "PBM E-score": -0.00548}
{"sequence": "AGTGCCAA", "PBM E-score": -0.0554}
{"sequence": "ACGGGAGC", "PBM E-score": 0.225}
{"sequence": "GCTTGAGA", "PBM E-score": -0.0858}
{"sequence": "AAACCTTA", "PBM E-score": 0.0879}
{"sequence": "GCGGTAAA", "PBM E-score": 0.173}
{"sequence": "AAGTGCAA", "PBM E-score": -0.0854}
{"sequence": "ATTAAACG", "PBM E-score": 0.449}
{"sequence": "ACGAAGCA", "PBM E-score": 0.378}
{"sequence": "AAACGGCT", "PBM E-score": 0.259}
{"sequence": "GGTTGTCA", "PBM E-score": -0.195}
{"sequence": "CTTTGGAC", "PBM E-score": -0.0902}
{"sequence": "GCTCGTGA", "PBM E-score": 0.171}
{"sequence": "ACGGTCAA", "PBM E-score": 0.297}
{"sequence": "GCGTTCCA", "PBM E-score": 0.141}
{"sequence": "TCGTACCA", "PBM E-score": 0.488}
{"sequence": "GCGCTTAA", "PBM E-score": 0.0179}
{"sequence": "AAGAGTAG", "PBM E-score": -0.211}
{"sequence": "ACGACCCT", "PBM E-score": 0.331}
{"sequence": "AAGTTCGT", "PBM E-score": 0.319}
{"sequence": "CGATCTAG", "PBM E-score": 0.00932}
{"sequence": "ACTTCGAG", "PBM E-score": -0.105}
{"sequence": "ACGACTCA", "PBM E-score": 0.238}
{"sequence": "TGAGTAAA", "PBM E-score": -0.13}
{"sequence": "ATATACCA", "PBM E-score": 0.0649}
{"sequence": "AGCGCCGC", "PBM E-score": -0.188}
{"sequence": "ATAGTACA", "PBM E-score": 0.151}
{"sequence": "AACTGTTC", "PBM E-score": -0.177}
{"sequence": "AGGGCGCG", "PBM E-score": -0.0881}
{"sequence": "AGCATCGG", "PBM E-score": -0.0521}
{"sequence": "AGGACCAA", "PBM E-score": -0.168}
{"sequence": "GCAAACGA", "PBM E-score": 0.433}
{"sequence": "CCCCGTAG", "PBM E-score": 0.0215}
{"sequence": "CTACGACA", "PBM E-score": 0.347}
{"sequence": "AATACGGT", "PBM E-score": 0.21}
{"sequence": "CCAACGAA", "PBM E-score": 0.0596}
{"sequence": "AGTACGTG", "PBM E-score": 0.142}
{"sequence": "ACACGATA", "PBM E-score": 0.152}
{"sequence": "ACGTACCC", "PBM E-score": 0.295}
{"sequence": "ACGAAGCG", "PBM E-score": 0.317}
{"sequence": "GTACGGAA", "PBM E-score": 0.4}
{"sequence": "CAGCAATG", "PBM E-score": -0.198}
{"sequence": "TCTCCTAA", "PBM E-score": -0.203}
{"sequence": "ATGGTACG", "PBM E-score": 0.443}
{"sequence": "CTCGTTAA", "PBM E-score": 0.437}
{"sequence": "CCGCGCTA", "PBM E-score": 0.0135}
{"sequence": "CTCGCTTA", "PBM E-score": 0.41}
{"sequence": "CCACCAAA", "PBM E-score": -0.13}
{"sequence": "ATCGTAAA", "PBM E-score": 0.436}
{"sequence": "GCTGTCTA", "PBM E-score": -0.0813}
{"sequence": "CCCCTAGC", "PBM E-score": -0.254}
{"sequence": "AGACGAAT", "PBM E-score": 0.0921}
{"sequence": "AATACGTG", "PBM E-score": 0.15}
{"sequence": "CGGGAACC", "PBM E-score": 0.0199}
{"sequence": "AGGATCCT", "PBM E-score": 0.134}
{"sequence": "AGTCGTCC", "PBM E-score": -0.0209}
{"sequence": "CAATTCGC", "PBM E-score": 0.0698}
{"sequence": "AAACGGTG", "PBM E-score": 0.376}
{"sequence": "ACCCCCTC", "PBM E-score": -0.274}
{"sequence": "TAACCGTA", "PBM E-score": 0.375}
{"sequence": "CCCCGTAA", "PBM E-score": 0.211}
{"sequence": "AAGCTCGA", "PBM E-score": 0.0757}
{"sequence": "GCCCGTGA", "PBM E-score": -0.115}
{"sequence": "CTCGTAGA", "PBM E-score": 0.376}
{"sequence": "ACGATACT", "PBM E-score": 0.313}
{"sequence": "ACGACCTA", "PBM E-score": 0.384}
{"sequence": "AAACGATG", "PBM E-score": 0.439}
{"sequence": "ATAGGAAA", "PBM E-score": -0.0768}
{"sequence": "CCCGCAAA", "PBM E-score": 0.148}
{"sequence": "CATTGTCG", "PBM E-score": 0.0896}
{"sequence": "AGTGCGTA", "PBM E-score": 0.14}
{"sequence": "AGCTGCGG", "PBM E-score": -0.00448}
{"sequence": "ATGTATAC", "PBM E-score": 0.179}
{"sequence": "ATAGTGCC", "PBM E-score": 0.0559}
{"sequence": "AAATCGTG", "PBM E-score": 0.0433}
{"sequence": "ACCACCAT", "PBM E-score": -0.103}
{"sequence": "AATCTGGA", "PBM E-score": -0.119}
